From PubChem BioAssay
KinaseGlo FLuc: blocks Kinase-Glo luciferase, a counter-screen artifact; Q27757; Kinase-Glo luciferase, ATP luminescence, 8 min; Potency, µM (series often up to 38.3 µM), usual class: inhibitors; 0.28% of 200,000 active; AID 1379; note: nearly all actives have a fitted effect of over 60% in size
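Substrate mix (final 50 mM imidazole pH 7.2, 50 mM KCl, 7 mM MgCl2, 10 uM ATP, 0.01% Tween 20, 0.05% BSA) plus pin-tool compound, then Kinase-Glo detection mix; 8 min ambient, luminescence read.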
FLuc modulator: firefly luciferase modulation, counter-screen for miR-21 project; Potency, µM (top dose mostly 57.5 µM), usual class: inhibitors; 6.9% of 360,000 active; purified FLuc, Km substrates, luminescence inhibition; P08659; note: nearly all actives have a fitted effect of over 55% in size
Target sequence (P08659 whole entry, looked up): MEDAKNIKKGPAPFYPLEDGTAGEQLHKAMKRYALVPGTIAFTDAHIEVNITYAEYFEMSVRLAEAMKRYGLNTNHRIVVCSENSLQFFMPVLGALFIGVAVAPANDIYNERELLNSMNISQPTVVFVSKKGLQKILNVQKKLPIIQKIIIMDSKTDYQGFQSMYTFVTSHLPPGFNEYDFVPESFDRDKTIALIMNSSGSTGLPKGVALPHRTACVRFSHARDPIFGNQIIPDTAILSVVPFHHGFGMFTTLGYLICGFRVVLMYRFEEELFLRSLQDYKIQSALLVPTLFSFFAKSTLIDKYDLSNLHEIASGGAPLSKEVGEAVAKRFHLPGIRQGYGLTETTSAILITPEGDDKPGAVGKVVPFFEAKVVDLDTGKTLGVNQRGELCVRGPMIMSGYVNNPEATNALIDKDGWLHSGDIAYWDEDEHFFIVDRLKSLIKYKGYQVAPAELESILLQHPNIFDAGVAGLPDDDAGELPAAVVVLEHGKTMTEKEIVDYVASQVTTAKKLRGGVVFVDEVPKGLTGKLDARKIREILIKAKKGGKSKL
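Biochemical qHTS of compounds, final roughly 60 µM downward over six points, against 10 nM purified firefly luciferase using Km concentrations of substrates (10 uM D-luciferin, 10 uM ATP) in Tris acetate pH 7.5 buffer; luminescence output.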
SMN2 splice up: increases expression of the SMN2 splice variant | 2.8% of 210,000 active | HEK293 SMN2-luciferase splicing reporter, luminescence, 30-36 h | AID 1458 | Potency, µM (doses to about 46.1 µM), most hits filed as activators; note: nearly all actives have a fitted effect of over 55% in size
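qHTS luciferase splicing reporter: luminescence rises when SMN2 exon 7 is included in transfected HEK293 cells. Compound exposure lasted 30-36 h at 37C, with 4.5 mM final sodium butyrate as control, followed by a ONE-Glo read.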
Rab9 prom act: activates the Rab9 promoter. Huh7 Rab9 promoter-luciferase reporter, luminescence, 24 h. Potency, µM (top dose mostly 9.22 µM), usual class: activators. 2.8% of 320,000 active. AID 485297; note: nearly all actives have a fitted effect of over 60% in size
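Cells were plated at 1500 per well in reduced-serum medium with 10% FBS and left 2 h. Compound in DMSO was then added for 24 h at 37 °C. Reporter signal was read by luminescence after 10 min with luciferase detection reagent.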
ELG1 genotox: induces genotoxicity in HEK293T cells with luciferase-tagged ELG1; HEK293T ELG1-luciferase reporter, luminescence, 16 h; Potency, µM (highest dose often 46 µM), hits mostly activators; 1.3% of 330,000 active; AID 504466; note: nearly all actives have a fitted effect of over 60% in size
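16 hr compound incubation (37 °C, 5% CO2) of HEK293T cells carrying luciferase-tagged ELG1; luciferase then measured by ONE-Glo luminescence after 30 min at RT.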
NPC1 prom act: NPC1 promoter activation. Huh7 NPC1 promoter luciferase reporter, 24 h. AID 485313. Potency, µM (titrated, usually from 9.22 µM), actives largely listed as activators. 2.4% of 320,000 active; note: nearly all actives have a fitted effect of over 60% in size
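Cells: Huh7 expressing luciferase under the NPC1 promoter, 1500/well. Seeded 2 h, compound added, incubated 24 h at 37 °C. Luciferase reagent, 10 min ambient, then luminescence.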
Hits are given with their value; n = inactive; u = inconclusive; x = no result given; [ ] = dose if it differs, or a comment. Only some compounds are listed: those with a hit (about 7.3% of all), similar ones and a draw of the others. Calls come from the whole dose curve; as a rule, active = well fitted curve in the direction sought with a large enough effect; inconclusive = small, poorly fitted or top-dose-only effect, or another doubt; inactive = no such curve, though single readings can be large; an effect the other way counts as inactive or inconclusive.

SMILES	KinaseGlo FLuc	FLuc modulator	SMN2 splice up	Rab9 prom act	ELG1 genotox	NPC1 prom act
O=C(CSc1nc2ccccc2c(=O)n1NC(=O)c1ccccc1)c1ccccc1	n	12µM	u	3.55µM	u	u
CCOC(=O)c1c(C)oc2nc(C)nc(N3CCN(c4cccc(C)c4C)CC3)c12	x	n	x	x	x	x
Cc1ccc2nsnc2c1NS(=O)(=O)c1c(C)ccc2nsnc12	n	n	n	n	n	n
CCc1ccc(-c2cc(C(=O)NCCCn3ccnc3)c3ccccc3n2)s1	n	4.78µM	n	n	u	n
COc1ccc(/C=C2/SC(=S)N(CCCC(=O)Nc3cccc(O)c3)C2=O)cc1	x	13µM	x	n	n	n
CN(C)c1nc(-c2ccc([N+](=O)[O-])cc2)cs1	n	12µM	n	u	11.6µM	n
Cc1ccc(-c2nc3nc(C)cc(N4CCN(c5cccc(C)c5)C(C)C4)n3n2)cc1 (configuration not stated)	x	8.5µM	n	x	x	x
O=c1c2ccccc2nnn1COc1ccc(Cl)cc1Br	n	23.9µM	u	3.16µM	u	u
O=C(c1ccc2nc(N3CCOCC3)sc2c1)N1CCN(C(=O)c2ccco2)CC1	n	n	n	n	n	n
COc1cc(C(=O)Nc2cccc(-c3nc4cc(C)ccc4o3)c2)cc(OC)c1OC	n	1.7µM	n	n	n	n
COc1cccc(Nc2nnc(SCN3C(=O)c4ccccc4C3=O)s2)c1	n	n	n	n	n	n
N#C/C(=C\c1c(Cl)cccc1Cl)c1nc2ccccc2[nH]1	x	u	x	n	n	n
Cc1c(CC(=O)N[C@@H](CCCNC(N)=O)C(=O)O)c(=O)oc2cc3oc4c(c3cc12)CCCC4	x	16.9µM	x	n	n	n
Cc1cccc(C(=O)N2CCCC(c3nc(-c4ccc(C)o4)no3)C2)c1 (configuration not stated)	x	u	x	4µM	n	u
CCCCc1nc2c(c3c1C[C@H](C)OC3)CN(C(=O)C1CC1)CC2	n[7.66 µM]	x	n[9.22 µM]	x	x	x
S=C(NCCc1ccccc1)N/N=C/c1ccc(Cl)cc1	x	n	x	n	n	n
C=C1C[C@@]23C[C@@]1(O)CC[C@@H]2[C@]12C=C[C@@H](O)[C@](C)(C(=O)O1)[C@@H]2[C@@H]3C(=O)O	n	x	x	x	x	x
COc1ccc(C)cc1NC(=O)c1ccc2c(c1)nnn2C1CCCC1	x	n	x	x	x	x
CC(C)Cn1cc(NC(=O)NCc2cccc(Cl)c2)c2ccccc2c1=O	x	n	x	x	x	x
O=C(/C=C/c1ccccc1[N+](=O)[O-])NCc1ccc(Cl)cc1	n	n	n	n	n	n
COc1ccc2nc(-c3ccccn3)[nH]c2c1	x	6.7µM	x	2µM	5.2µM	1.3µM
Cc1cc(C)c(C(=O)Cn2nc(C(=O)O)c3ccccc3c2=O)cc1C	x	6µM	x	n	n	n
O=C(Nc1ccc(Br)cc1)C1CCN(S(=O)(=O)c2cccc3nsnc23)CC1	x	n	n	x	x	x
c1ccc(Oc2ccc(-c3ccn[nH]3)cc2)cc1	x	11µM	x	3.2µM	u	u
Cc1ccsc1/C=N\NC(=O)c1n[nH]c2c1CCC2	7.08µM	2.13µM	1.58µM	0.631µM	u	1µM
SMILES	KinaseGlo FLuc	FLuc modulator	SMN2 splice up	Rab9 prom act	ELG1 genotox	NPC1 prom act
Cc1cnc(C(=O)OCC(=O)c2ccccc2)cn1	x	u	x	n	n	n
C=CCNC(=O)C1CC(=O)N(c2ccc(OCc3ccc(F)cc3)cc2)C1 (configuration not stated)	x	7.57µM	x	1.41µM	18.3µM	1.12µM
Cc1ccc(C(=O)n2ncn(C)c2=S)cc1	n	u	n	n	n	n
COc1ccc(/C=C/C(=O)NCC2COc3ccccc3O2)c(OC)c1 (configuration not stated)	n	24µM	n	n	n	n
O=C(COc1ccccc1)Nc1cccc(-c2nc3ccccc3[nH]2)c1	n	17µM	u	n	n	n
CCOC(=O)c1cccc(NC(=O)C2CCN(S(=O)(=O)c3cn(C)cn3)CC2)c1	x	n	x	x	x	x
Cc1ccccc1OCC(=O)Nc1ccc(NC(=O)c2ccco2)cc1	n	n	n	n	n	n
Cc1ccc(CCNC(=O)c2cn(C)c3ccc(S(=O)(=O)N(C)C4CCCCC4)cc3c2=O)cc1	x	n	n	x	x	x
COCC(=O)N1c2nc(C(C)C)nn2C2(CCCCC2)[C@@H]2CCCC[C@@H]21	x	n	x	x	x	x
CCCCN(C)CCCNC(=O)C1CCN(c2nc3ccc(CC)cc3s2)CC1	x	15µM	n	x	x	x
